Shown are actives, neighbours in structure and some others; about 12% of the full set was active somewhere.
INS promoter inh: inhibitors of insulin promoter-driven GFP, primary screen, imaging, TRM-6 cells (human fetal islet line), eGFP reporter, cell count | reporter expression induced with tamoxifen | inhibition, % at 2 µM | hit rate 0.9% among 130,000;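 active = inhibition above the mean plus 3 SD, with well images judged a real hit on visual review, cut at about 60% in these data, passing the limit was not always enough; inconclusive = inhibition over the cutoff but images rejected on review; inactive = inhibition not above the cutoff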
KCC2 mod: KCC2 cotransporter modulators, thallium flux, primary screen, cell-based, HEK293 KCC2, FluoZin-2 fluorescence, MLSMR; Solute carrier family 12 member 5 (Homo sapiens), Q9H2X9; KCC2 cells, thallium flux FluoZin-2 fluorescence; B-score of Tl+ flux slope (higher = more flux/activation; lower = inhibition) at 10 µM; hit rate 2.2% among 190,000; AID 1456, 2008;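 active = thallium flux slope and its plate-corrected score both differing from the plate sample mean at a set confidence after two filtering rounds, in either direction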;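 also: slope of fluorescence scaled to starting intensity during 10 to 20 s after thallium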
L major viab: Leishmania major promastigote growth inhibition, primary screen. AID 1063, 2008. Leishmania major promastigotes, resazurin fluorescence viability. inhibition, % at 10 µM. hit rate 9% among 200,000; in the data active = inhibition above about 50%;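 also: promastigotes grown with compound for 44 hours at 28 °C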
ROMK mod: ROMK potassium channel modulators, primary screen, cell-based, thallium flux, MLSMR library. ATP-sensitive inward rectifier potassium channel 1 (Homo sapiens), P48048. Tet-inducible ROMK, thallium flux fluorescence; actives lie on both sides. B-score at 10 µM. hit rate 2% among 130,000. AID 1918, 2009;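 active = signal ratio slope over the read window, or its plate-corrected B-score, at least 3 SD from the plate mean, either direction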;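 also: B-score of the F/F0 ratio slope over 7 to 12 s after thallium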
Target sequence (P48048 whole entry, looked up): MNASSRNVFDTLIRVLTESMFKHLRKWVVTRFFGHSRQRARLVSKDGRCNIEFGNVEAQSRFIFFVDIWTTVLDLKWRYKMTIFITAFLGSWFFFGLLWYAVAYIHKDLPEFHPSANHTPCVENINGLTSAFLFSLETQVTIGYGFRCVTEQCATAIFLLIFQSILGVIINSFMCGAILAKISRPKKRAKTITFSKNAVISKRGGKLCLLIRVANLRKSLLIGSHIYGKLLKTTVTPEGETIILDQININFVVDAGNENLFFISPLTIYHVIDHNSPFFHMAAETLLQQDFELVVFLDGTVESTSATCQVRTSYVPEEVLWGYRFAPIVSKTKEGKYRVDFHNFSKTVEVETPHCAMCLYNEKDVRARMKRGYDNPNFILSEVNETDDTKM
WT yeast gro inh: growth inhibition of WT strain, primary screen, mitochondrial fusion inhibitor project, WT and mutant strains, chemical genetic; mitochondrial fusion phenotypic screen; inhibition, % at 10 µM; hit rate 2.1% among 190,000; in the data active = inhibition above about 58%; tested in S. cerevisiae
Ins promoter up: insulin promoter activators in MIN6 cells, imaging, high-content screening, mouse beta cells; MIN6 insulin promoter-GFP reporter; active compounds read high; z-score at 5 µM; hit rate 0.3% among 190,000; AID 1625, 2009;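 active = z-score above 3 at 5 µM with at least 500 cells counted in the well; inconclusive = wells under 500 cells, flagged as cytotoxic or low count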
ROMK hit retest: ROMK channel modulator hit retest, confirmation, cell-based, thallium flux, duplicate, resupplied hits. shares compounds with ROMK mod. fluorescence ratio; active compounds read low. normalized thallium flux (F/F0 slope) at 10 µM. hit rate 54% among 3,000. AID 1917, 2009;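 active = Flux at 10 µM at least 3 SD below or above vehicle control mean in one or both replicates; inconclusive = no clear call, values can overlap the other calls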
Starred values were filed as active, the others as inactive; ? = inconclusive; nt = no result shown.

SMILES	INS promoter inh	KCC2 mod	L major viab	ROMK mod	WT yeast gro inh	Ins promoter up	ROMK hit retest
O=C(COc1ccc(S(=O)(=O)N2CCCCC2)cc1)N1CCN(Cc2ccccc2)CC1	25	-0.12	16	-1.7	2	0.27	nt
COc1ccc2nc(/N=C/c3c(O)n(-c4cccc(Cl)c4)c(=O)[nH]c3=O)sc2c1	54	-0.032	-5	nt	24	nt	nt
CCC(C)c1ccc(N2C(=O)NC(=O)/C(=C/c3cccn3CCOc3ccc(C)cc3)C2=O)cc1 (configuration not stated)	nt	-0.84	19	nt	-21	0.66	0.047*
O=C1NC(=O)N(c2ccc3c(c2)OCO3)C(=O)/C1=C\c1ccc(N2CCCCC2)o1	nt	-1.8	-2	nt	-6	0.88	0.052*
Cc1ccc(Sc2ccc(C=C3C(=O)N(C)C(=O)N(C)C3=O)o2)cc1	-11	1.4	19	0.12	-6	0.17	nt
OCCN1C2CCC1CC(O)(c1ccc(F)cc1)C2 (configuration not stated)	-4	-0.0032	1	-0.74	-3	1.6	nt
Cc1cccc(N2C(=O)NC(=O)/C(=C/c3cc4c(cc3[N+](=O)[O-])OCO4)C2=O)c1	5	-0.024	7	-2.8*	3	nt	0.056*
Cn1c(O)c(/C=C/C=Nc2ccccc2)c(=O)n(C)c1=S	nt	-2.3	-4	nt	-7	0.11	0.046*
O=c1[nH]c(=S)n(-c2ccc(Br)cc2)c(O)c1C=Nc1ccc(N2CCOCC2)cc1	33	-2.8	23	0.0084	4	0.53	0.064*
CSc1nnc([C@@H](N)Cc2ccccc2)o1	?	0.42	-3	nt	-9	0.77	nt
Cc1cccc(C)c1OP(N)(=O)Oc1c(C)cccc1C	nt	-0.14	nt	-1.2	nt	-0.38	nt
CC(CN1CCOCC1)OC(=O)Cc1ccccc1 (configuration not stated)	nt	-1.3	-4	0.4	-5	1.4	nt
O=c1[nH]c(=O)n(CC2CCCO2)c(O)c1/C=C1\C=Nc2ccccc21 (configuration not stated)	24	-1.5	2	0.081	1	-0.5	0.058*
CSCCC(N=Cc1c(O)n(-c2ccc(Br)cc2)c(=O)[nH]c1=O)C(=O)OC(C)(C)C (configuration not stated)	-3	-0.56	-2	nt	17	0.56	nt
COc1ccc(CCC(C)NCCc2ccccc2)cc1 (configuration not stated)	16	0.69	89*	-3.9*	-2	-0.36	0.062*
CCOc1ccc(-c2c(C)n(-c3ccc(OCC)cc3)c3[n+]2CCCCC3)cc1	nt	0.6	nt	nt	nt	?	0.043*
COc1ccccc1-n1c(O)c(C=NCCN2CCNCC2)c(=O)[nH]c1=O	8	-0.33	3	nt	1	-0.13	nt
N#CSCC(=O)N1c2ccccc2CCc2ccccc21	nt	2.3	96*	-3.9*	1	-0.21	0.046*
CCOP(=S)(OCC)N1CCOCCOCCN(P(=S)(OCC)OCC)CCOCCOCC1	28	0.57	32	-2*	7	-2.2	0.076
OC1(c2ccc(F)cc2)CC2CCC(C1)N2Cc1nnnn1C1CCCCC1 (configuration not stated)	0	nt	34	-4.8*	6	nt	0.057*
COC(=O)C1=Nc2ccccc2/C1=C\c1c(O)n(-c2cc(OC)ccc2OC)c(=O)[nH]c1=O	33	1	-8	0.24	-11	-1	nt
CN1C(=O)c2ccccc2NC(=O)[C@]12O[C@@H]2c1ccccc1	nt	-0.44	-15	nt	-3	-0.28	nt
Cc1ccccc1N1C(=O)NC(=O)/C(=C/c2ccc(N3CCOCC3)o2)C1=O	nt	4.3	nt	nt	nt	0.21	nt
COc1ccc(CCNC2CCCCC2)cc1	nt	-0.79	20	-0.47	-22	0.02	nt
O=C(N/N=C/C1C(=O)NC(=S)N(c2ccccc2)C1=O)c1cc(Br)c(O)c(Br)c1 (configuration not stated)	nt	1.2	-5	0.8	0	0.15	nt
SMILES	INS promoter inh	KCC2 mod	L major viab	ROMK mod	WT yeast gro inh	Ins promoter up	ROMK hit retest
N#CC1=C(N)Oc2c(c(=O)oc3ccccc23)C1c1ccc([N+](=O)[O-])o1 (configuration not stated)	nt	-0.36	-2	nt	-5	0.25	nt
CC(C)Sc1nnc([C@@H](N)Cc2ccccc2)o1	-11	0.0065	-4	nt	3	-0.05	0.078
Cc1ccccc1-n1c(O)c(/C=C2/C(c3ccccc3)=Nc3ccccc32)c(=O)[nH]c1=O	nt	-2.2	48	-6*	37	1	0.061*
CCOC(=O)[C@@]12C(=O)C(=O)N[C@]1(c1ccccc1)C1OCCCC12 (some centres not stated)	-40	-1.3	-4	-0.66	5	0.35	nt
CCCCCSc1cc(O)c(C(CNC)C(C)C)cc1OC (configuration not stated)	19	2	100*	-3.2*	8	0.42	0.057*
O=C1NC(=O)C(=Cc2cc3c(cc2[N+](=O)[O-])OCO3)C(=O)N1	13	0.51	1	0.31	-3	-0.18	nt
O=C(COc1ccc2ccccc2c1)N1CCN(C2CCN(Cc3ccccc3)CC2)CC1	7	0.2	92*	-3*	3	0.32	0.061*
Cc1cccc(C)c1NC1=NCCCS1	0	0.38	-2	nt	10	0.17	nt
Cc1oc(-c2ccccc2Cl)nc1CN1C(=O)CN=C(c2ccccc2)c2ccccc21	-51	-1.3	34	-2.8*	71*	-1.2	0.058*
O=C(CN1CCCCC1)c1ccc2c(c1)OCO2	nt	1.4	nt	0.025	nt	-0.06	nt
CCn1c(O)c(/C=N/NC(=O)c2ccccc2)c(=O)n(CC)c1=S	nt	-0.27	nt	nt	nt	0.4	0.056*
CCN(CC)c1ccc(CNCCc2ccc(F)cc2)cc1	nt	0.24	96*	-2.8*	5	-0.71	0.054*
CC(=O)N1CC(=O)Nc2ccc(Cl)cc2C1c1ccc(F)cc1 (configuration not stated)	nt	nt	1	nt	-21	-0.14	nt
C[C@H]1CCCC(=O)CCCCCc2cc(O)cc(O)c2C(=O)O1	-118	-0.49	0	nt	13	nt	0.063*
CCc1ccc(CNCCc2ccc(F)cc2)cc1	0	0.21	9	-2.3	4	-0.06	nt
Cc1ccc(CN2C(=O)NC(=O)C3(Cc4c(nc5ccccn5c4=O)N4CCCCCC43)C2=O)cc1 (configuration not stated)	nt	-2	85*	-2.9*	31	0.04	0.064*
O=C(c1ccc2c3c(cccc13)CC2)C1CCCN(CC2CC2)C1 (configuration not stated)	-15	nt	99*	-3.3*	18	nt	0.06*
COc1cc(OC)c2c(c1)OCC1CON(C)C21 (configuration not stated)	8	0.0053	-4	-0.16	-10	0.42	nt
Cc1cccc(-n2c(O)c(/C=C3/C(c4ccccc4)=Nc4ccccc43)c(=O)[nH]c2=O)c1	nt	-2.7	nt	nt	nt	0.13	0.044*
Cc1cccc(-n2c(O)c(/C=C/C=Nc3ccccc3)c(=O)[nH]c2=O)c1	6	-1.4	43	0.061	-5	0.63	nt
OC1/C(=C/c2ccccc2C(F)(F)F)N2CCC1CC2 (configuration not stated)	5	-0.41	0	0.84	4	-0.15	nt
CC(=O)c1ccc2c(c1)OCO2	0	-0.17	18	3*	-12	0.76	0.071

Bioassay records from PubChem.
